An excerpt weighted towards active compounds, which were near 22% of everything screened.
CYP2C19 inhib = blocks human cytochrome P450 2C19; actives 21% (n = 96,000); AID 778; P33261; inhibition, % at 5 µM; CYP2C19 Supersomes, luciferin-H EGE luminescence, 30 min;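 active means CYP2C19 inhibition above a set limit at 5 µM in the primary screen, cut at about 50% in these data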
CYP2C9 inhib = inhibitors of human CYP2C9; CYP2C9 Supersomes, luciferin-H conversion, luminescence; inhibition, % at 5 µM; actives 20% (n = 96,000); AID 777;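 active means blocking of liver enzyme CYP2C9 beyond about 50% at 5 µM, limit read from the data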
Target sequence (P11712 whole entry, looked up): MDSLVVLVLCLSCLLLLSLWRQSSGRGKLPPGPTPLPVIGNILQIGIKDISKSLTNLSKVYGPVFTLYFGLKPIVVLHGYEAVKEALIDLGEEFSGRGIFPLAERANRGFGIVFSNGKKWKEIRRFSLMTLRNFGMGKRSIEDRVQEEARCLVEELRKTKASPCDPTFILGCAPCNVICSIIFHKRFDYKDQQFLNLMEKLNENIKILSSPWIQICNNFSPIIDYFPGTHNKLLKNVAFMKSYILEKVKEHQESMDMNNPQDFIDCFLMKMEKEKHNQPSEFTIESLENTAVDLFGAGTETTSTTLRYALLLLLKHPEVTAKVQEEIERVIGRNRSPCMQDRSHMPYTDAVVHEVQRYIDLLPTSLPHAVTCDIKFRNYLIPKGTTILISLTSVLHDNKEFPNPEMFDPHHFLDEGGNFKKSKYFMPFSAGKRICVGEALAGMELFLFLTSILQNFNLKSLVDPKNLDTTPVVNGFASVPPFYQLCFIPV
CYP2C9 activ = activators of human CYP2C9 | P11712 | recombinant CYP2C9, luciferin-H conversion, luminescence; active compounds read high; factor 1 = untreated enzyme, 0 = blocked | actives 1.4% (n = 96,000) | activation factor at 5 µM;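 active means activation factor of 2 or more for CYP2C9 at a 5 µM dose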
CYP2C19 activ = increases human CYP2C19 enzyme activity. P33261. AID 1025. activation factor at 5 µM. 96,000 tested, under 10 active. recombinant CYP2C19, luciferin-H EGE luminescence; active compounds read high; 0 = fully inhibited enzyme, 1 = untreated enzyme;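 active means activation factor of at least 2 at 5 µM in the primary screen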
Measles CPE = protection of cells from measles virus; Measles virus-infected cells, CPE protection, absorbance; protection (pct of control), % at 4 µM; actives 1.5% (n = 140,000); AID 841; in the data active means protection mostly above about 24%, no sharp cut-off; inactive means mostly below about 26%
Numbers stand for hits; – = inactive; · = no result given.

SMILES	CYP2C19 inhib	CYP2C9 inhib	CYP2C9 activ	CYP2C19 activ	Measles CPE
Brc1ccc(OCc2nnc3n2CCC3)cc1	·	·	·	·	–
COc1ccc(S(=O)(=O)Nc2cc(C)cc(C)n2)c2ccccc12	–	–	–	–	–
CCC(=O)N1CCN(c2cc(C)ccc2C)CC1	52	–	–	–	–
O=C(CSc1nc2ccccc2s1)N1CCN(C(=O)c2ccco2)CC1	–	–	–	–	–
CCOC(=O)Cc1csc(NC(=O)c2ccoc2C)n1	93.4	73.6	–	–	–
Cc1ccc(/C=C/C(=O)O)cc1S(=O)(=O)N(CCO)CCO	·	·	·	·	–
O=C(Nc1ccc2c(c1)OCCO2)C1CCN(C(=O)c2ccccc2)CC1	–	·	·	–	–
CCO/C=C/C(O)(CNC(=O)c1ccc(C(C)(C)C)cc1)C(F)(F)F (stereo not drawn)	·	·	·	·	–
CCOC(=O)CC1ON(C)C(=O)N1c1ccc([N+](=O)[O-])cc1 (stereo not drawn)	97.9	–	–	–	–
CCOc1ccc2ccccc2c1/C=N/NC(=O)CNC(=O)C(c1ccccc1)c1ccccc1	·	·	·	·	–
O=C(NCCc1ccccc1)C1CCCN(S(=O)(=O)c2cccnc2)C1 (stereo not drawn)	–	–	–	–	–
Clc1ccc(Cc2nc(-c3cccnc3)no2)cc1	54	–	–	–	–
CC(C)c1ccc(NC(=O)CSc2ncccc2C(=O)Oc2cccc([N+](=O)[O-])c2)cc1	·	·	·	·	–
COc1ccc(OC)c(NC(=O)C2C3CC4OC(=O)C2C4C3)c1 (stereo not drawn)	·	·	·	·	–
CCC(=O)NC(=S)Nc1cccc(-c2nc3ncccc3o2)c1	·	·	·	·	–
Cc1ccsc1C(=O)Nc1nnc(-c2ccco2)o1	–	57	–	–	–
Cn1cc(Cl)c(C(=O)OCC(=O)Nc2nc(-c3ccc(Br)cc3)cs2)n1	·	·	·	·	–
CCOC(=O)CN1C(=O)C(O)(CC(=O)c2ccc3c(c2)CCCC3)c2ccccc21 (stereo not drawn)	·	·	·	·	–
O=C(c1cccc(C(=O)N2CCN(Cc3ccccc3)CC2)c1)N1CCN(Cc2ccccc2)CC1	97.0	82.2	–	–	–
CC(=O)Nc1ccc(OCC(O)CN2CCN(c3cccc(Cl)c3)CC2)cc1 (stereo not drawn)	–	56	–	–	–
CCOC(=O)N1CCN(C(=O)C2c3cc(OC)c(OC)cc3C(=O)N3CCc4ccccc4C23)CC1 (stereo not drawn)	–	76	–	–	–
CCC1CCCCN1C(=O)CSc1nnc(-c2ccc(OC)cc2)o1 (stereo not drawn)	85	–	–	–	–
Cc1ccc(C2CC(c3cccs3)n3nc(N)nc3N2)cc1 (stereo not drawn)	51	–	–	–	–
CCOC(=O)Cc1csc(NC(=S)NC(=O)c2ccc(C)cc2)n1	·	·	·	·	–
CC(NS(=O)(=O)c1ccc(F)cc1)C(=O)NCc1ccncc1 (stereo not drawn)	94	65	–	–	–
SMILES	CYP2C19 inhib	CYP2C9 inhib	CYP2C9 activ	CYP2C19 activ	Measles CPE
COc1cc(OC)c(OC)cc1CNCCNC(=O)c1nonc1N	–	–	–	–	–
Brc1ccc(Oc2ncc(CN3CCOCC3)s2)cc1	80	–	–	–	–
Cc1ccc(C2CC(=O)NC(SCCC(C)C)=C2C#N)cc1 (stereo not drawn)	–	56	–	–	–
CCCOc1ccc2oc(=O)c3c(c2c1)CCCN3C(=O)CN1CCc2ccccc2C1	89	64	–	–	–
O=C(CSC1CCCCC1)Nc1nccs1	83.5	–	–	–	–
CCOC(=O)c1cc(CC)sc1NC(=O)CC1Sc2ccc(C(F)(F)F)cc2NC1=O (stereo not drawn)	·	·	·	·	–
CC(=O)NCCC(=O)Nc1ccc(F)cc1C	–	–	–	–	–
CN(C)CCOCCSc1ccc(Cl)cc1	–	–	–	–	–
COc1ccccc1N1CCN(C(=O)COc2ccc(C)cc2Br)CC1	–	–	–	–	–
c1ccc(-n2c(SCC3CCCCO3)nnc2-c2cccs2)cc1 (stereo not drawn)	–	–	–	–	–
O=[N+]([O-])c1cc(C(F)(F)F)ccc1NCCNC(=S)Nc1ccc(Cl)cc1	–	67.6	–	–	–
O=C(CN(C(=O)CSc1nc2ccccc2o1)c1cccc(F)c1)NC1CCCCC1	74.2	62.6	–	–	–
O=S(=O)(NC1CCCCCCC1)c1cccs1	54	–	–	–	–
Cc1ccc(-n2c(O)c(C=NCc3ccccn3)c3ccccc3c2=O)cc1C	·	·	·	·	–
O=C1CCCCC1C(Nc1ccc(Cl)cc1)c1ccccc1 (stereo not drawn)	82.2	88.9	–	–	–
O=C(OCC(=O)N1CCc2ccccc21)c1cccc(S(=O)(=O)N2CCCc3ccccc32)c1	·	·	·	·	–
Cn1c(=O)c2c(nc(CN3CCN(C(=O)c4ccco4)CC3)n2CCCc2ccccc2)n(C)c1=O	–	85	–	–	–
Cc1ccccc1OCC(=O)N/N=C/c1ccc(Sc2nc3ccccc3s2)o1	74	83	–	–	–
Cc1c(C(=O)NCc2cccs2)oc2ccccc12	–	–	–	–	–
O=C1C=C(c2ccccc2)CC(/C=C/c2ccccc2)C1 (stereo not drawn)	·	·	·	·	–
CCOC(=O)C1C(c2ccccc2)C(C(=O)OCC)C1c1ccccc1 (stereo not drawn)	·	·	·	·	–
COc1ccc2[nH]c(=O)c(CN(C)C(=O)c3ccncc3)cc2c1	91.6	59.7	–	–	–
CC1CCN(c2nc(-c3ccco3)c3c(c2C#N)CC(C)(C)OC3)CC1	–	56	–	–	–
CC1(C)Cc2nc(N3CCOCC3)c(C#N)cc2CO1	–	–	–	–	18
O=C1SC(SC(=Nc2ccccc2)Nc2ccccc2)C(=O)N1c1ccccc1 (stereo not drawn)	·	·	·	·	–
SMILES	CYP2C19 inhib	CYP2C9 inhib	CYP2C9 activ	CYP2C19 activ	Measles CPE
O=C(CCn1c(=O)c2ccccc2n(CC(=O)NC2CCCC2)c1=O)NCc1ccco1	–	54	–	–	–
COc1cc(-c2nnc(SCc3cc(=O)oc4cc(C)ccc34)o2)cc(OC)c1OC	66	83	–	–	–
COc1ccc(Nc2nc(-c3cccs3)cs2)cc1	–	–	–	–	–
NC(=O)CSc1nnc(Cc2csc(Nc3ccc(F)cc3)n2)n1Cc1ccccc1	·	·	·	·	–
Cc1cc(Br)ccc1NC(=O)CN1C(=O)C2C3CC(c4ccccc4)C(C3)C2C1=O (stereo not drawn)	–	68	–	–	–
CCC(C)(C)n1nnnc1C(c1ccc(OC)c(OC)c1)N1CCN(c2cccc(OC)c2)CC1 (stereo not drawn)	56	86	–	–	–
FC(F)(F)c1nc2ccccc2nc1N/N=C\c1ccccc1	–	–	–	–	–
O=C(O)CCn1c(SCc2cccc3ccccc23)nc2ccccc21	–	66	–	–	29
Cc1sc2nc(SCC(=O)N(CCO)CCO)n(C3CCCCC3)c(=O)c2c1C	–	–	–	–	–
COc1ccc2cc(CN(Cc3cccnc3)S(=O)(=O)c3ccccc3)c(=O)[nH]c2c1	–	–	–	–	–
Cc1cnc2cc([N+](=O)[O-])ccc2n1	·	·	·	·	–
O=C(CN1CCOCC1)Nc1ncc(Cc2cccc(Cl)c2Cl)s1	·	·	·	·	–
COc1ccc2nc(NC(=O)C(NS(=O)(=O)c3cccc4nsnc34)C(C)C)sc2c1 (stereo not drawn)	–	74	–	–	–
O=C(OCCNC(=O)c1ccc2ccccc2n1)c1cccnc1	90	66	–	–	–
COc1cc(S(=O)(=O)NC2CCCC2)ccc1F	89.7	–	–	–	–

Source: PubChem (several laboratories)
